# A selection: hits, their analogues and other compounds. The true share with any hit is near 19%.
# TDP1 inh: inhibitors of human tyrosyl-DNA phosphodiesterase TDP1 | Q9NUW8 | recombinant TDP1, AlphaScreen DNA substrate cleavage | Potency, µM (doses to about 130 µM), for the others: at the top dose activity change, negative = inhibition, most hits filed as inhibitors | 350,000 tested, 0.28% active | AID 485290; further: nearly all actives have a fitted effect of over 40% in size
# Target sequence (Q9NUW8 whole entry, looked up): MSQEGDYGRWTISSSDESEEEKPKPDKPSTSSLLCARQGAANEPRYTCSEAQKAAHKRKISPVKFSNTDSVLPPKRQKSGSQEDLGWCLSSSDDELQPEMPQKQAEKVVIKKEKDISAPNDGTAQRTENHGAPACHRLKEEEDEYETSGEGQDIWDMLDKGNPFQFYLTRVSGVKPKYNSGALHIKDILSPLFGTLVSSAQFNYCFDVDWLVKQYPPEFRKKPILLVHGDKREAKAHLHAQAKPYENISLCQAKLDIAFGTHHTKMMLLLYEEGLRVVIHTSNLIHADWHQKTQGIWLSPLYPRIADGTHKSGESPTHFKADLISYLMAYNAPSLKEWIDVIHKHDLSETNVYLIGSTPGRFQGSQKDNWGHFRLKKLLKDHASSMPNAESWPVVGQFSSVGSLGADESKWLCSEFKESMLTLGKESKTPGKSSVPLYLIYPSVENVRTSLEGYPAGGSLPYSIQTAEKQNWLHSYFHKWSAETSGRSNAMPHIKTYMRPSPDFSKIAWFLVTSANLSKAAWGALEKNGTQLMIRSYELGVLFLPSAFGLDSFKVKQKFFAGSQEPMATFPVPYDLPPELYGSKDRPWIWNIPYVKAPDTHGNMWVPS
#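 AlphaScreen read-out: signal falls as enzyme removes the 3' tyrosine-FITC from a 5'-biotinylated DNA oligo (15 nM, 5 min, RT). Enzyme was E. coli-made recombinant Tdp1 at 1 nM, exposed to compound for 15 min beforehand; beads 10 ug/ml, 10 min.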
# TDP1 cell noCPT: qHTS for Inhibitors of human tyrosyl-DNA phosphodiesterase 1 (TDP1): qHTS in cells in absence of CPT | Potency, µM (series often up to 46.2 µM), for inactives: top-dose activity change, negative = growth inhibition, hits mostly inhibitors | 420,000 tested, 15% active | DT40 Tdp1-/- hTDP1 cells, no CPT, ATP luminescence, 48 h; further: nearly all actives have a fitted effect of over 55% in size
#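 Growth of hTDP1-complemented DT40 Tdp1-knockout cells is measured by ATP luminescence after at least 48 hr compound exposure at 37 °C, with DMSO substituting for the 20 nM CPT used in the parallel screen.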
# RORg inh: inhibitors of mouse ROR gamma transcriptional activity. 310,000 tested, 5.4% active. Drosophila S2 Gal4-RORgamma UAS-luciferase reporter, 20 h. AID 2551. Potency, µM (top dose mostly 53.6 µM), for inactives: at the top dose activity change, negative = inhibition, hits mostly inhibitors. P51450; further: nearly all actives have a fitted effect of over 60% in size
#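 Luminescence from a UAS-regulated Photinus luciferase reporter in stably transfected Drosophila Schneider cells is measured; decreased signal marks ROR gamma inhibition. Fusion expression is induced by 700 uM copper sulfate for 20 hr.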
# VP16 counter: inhibits Gal4-VP16 luciferase reporter, ROR gamma counter-screen; Drosophila S2 Gal4-VP16 UAS-luciferase, luminescence, 20 h; Potency, µM (doses to about 53.6 µM), inactives show at the highest dose activity, negative = inhibition, actives largely listed as inhibitors; 310,000 tested, 3.5% active; AID 2546;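 further: Gal4-VP16 expression switched on by copper sulfate through the metallothionein promoter; nearly all actives have a fitted effect of over 50% in size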
# TDP1 cell CPT: growth inhibition of DT40 Tdp1-/-;hTDP1 cells with camptothecin (screen for TDP1 inhibitors); Potency, µM (series often up to 46.2 µM), for the others: at the highest dose activity change, negative = growth inhibition, most hits filed as inhibitors; chicken DT40 Tdp1-/-;hTDP1 cells + 20 nM CPT, ATP luminescence, 48 h; 420,000 tested, 12% active; further: nearly all actives have a fitted effect of over 55% in size
#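 Chicken DT40 Tdp1-/- cells complemented with human TDP1, 400 cells/well, exposed to compounds plus 20 nM camptothecin for at least 48 h at 37 C; viability read as ATP content by CellTiter-Glo luminescence.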
# * = called active by the depositor; ? = inconclusive; nt = not tested or not shown; [ ] = another dose, or the depositor's remark. The call rests on the fitted dose curve; in most records, active means well fitted curve in the direction sought with a large enough effect; inconclusive means small, poorly fitted or top-dose-only effect, or another doubt; inactive means no such curve, though single readings can be large; an effect the other way counts as inactive or inconclusive. On the % scale 0 is the no-effect control and ±100 the full control effect; potency means the concentration at half of the fitted maximal effect.
SMILES,TDP1 inh,TDP1 cell noCPT,RORg inh,VP16 counter,TDP1 cell CPT
CC(C)COc1ccc(C(=O)N2C(=O)c3ccc(N)cc3C2=O)cc1,0%,-15%,-2%,-9%,-23%
Oc1[nH]c2ccccc2c1N=NC(=S)NCCc1ccccc1,8%,?,4.5µM*,3.2µM*,16µM*
O=S(=O)(c1ccc(Br)cc1Cl)N1CCCN(c2ccc(C(F)(F)F)cn2)CC1,-4%,?,nt,nt,?
CSc1ncc(OCc2ccccc2)c(=O)[nH]1,6%,-1%,-9%,-8%,1%
Cn1cc(S(=O)(=O)N2CCCC2)cc1C(=O)Nc1ccc(C(F)(F)F)cc1,nt,?,nt,nt,29µM*
COc1ccc2c(c1)[nH]c1c(=O)n(/N=C/c3ccc(OC)c(COc4ccccn4)c3)cnc12,1%,?,?,-8%,-18%
CCc1ccc(CN2CCCC(C(=O)N3CCCCC3)C2)cc1 (centres undefined),nt,-7%,-14%,-7%,6%
CCc1nc2c(OCC3CCCCC3)cccn2c1N(C)C(=O)c1ccccc1F,nt,16µM*,nt,nt,?
COc1ccc(CNC(=S)N/N=C/c2ccc(OC)c(OC)c2)cc1,10%,2%,11µM*,?,3%
COc1ccc(C(C)=O)cc1Cn1c(C)c(C(=O)NC2CC2)sc1=O,nt,6%,nt,nt,-1%
COc1cnc(-c2ccccc2)nc1Oc1cccc(C)c1C,2%,?,39%,-1%,?
CC(CN1CCCCC1)OC(=O)COc1ccc(Cl)cc1 (centres undefined),nt,?,0%,12%,?
COc1ccc(OC)c(/C=C/C(=O)OCC(=O)N2C(C)CCCC2C)c1 (centres undefined),-5%,10µM*,nt,nt,?
COc1ccc(-c2noc(CCC(=O)Nc3cccc(C)c3)n2)cc1,7%,?,0.28µM*,?,?
O=C1N(Cc2cccc(Cl)c2)C[C@@H]2C[C@@H](c3cccc4ncccc34)N3CCC[C@@]123,-5%,23µM*,24%,-3%,23µM*
O=S(=O)(Nc1cccc(C(F)(F)F)c1)c1ccc(-c2cnc(C3CC3)o2)cc1,1%,2.6µM*,nt,nt,3.7µM*
COC(=O)c1[nH]c2ccc(C)cc2c1NC(=O)CN1CCN(Cc2ccccc2)CC1,5%,26µM*,8%,-2%,18µM*
O=C(COc1nsnc1N1CCOCC1)Nc1ccc([N+](=O)[O-])cc1,0%[0.0935 µM],23µM*,1%,4%,29µM*
CCOC(=O)N1CCN(C(=O)c2ccc3c(c2)N(Cc2ccccc2)CCS3)CC1,nt,26µM*,16%,-15%,?
COC(=O)C1=CN(c2ccc(OC)cc2)C=C(C(=O)OC)C1c1ccc([N+](=O)[O-])cc1,3%,?,-1%,-1%,?
CCc1c(C(=O)NNC(=S)NC2CCCCC2)csc1C,8%,?,1.1µM*,?,-23%
Clc1ccc(-c2c[n+](Cc3ccc(Cl)c(Cl)c3)c3n2CCC3)cc1,5%,nt,39%,?,nt
CCOc1ccc2nc(SCC(=O)NCc3ccc(OC)c(OC)c3)[nH]c2c1,-1%,?,-1%,-3%,15µM*
COc1cc(C(c2c(O)cc(C)[nH]c2=O)c2c(O)cc(C)[nH]c2=O)ccc1O,nt,-10%,-7%,3%,-10%
CC1CCN(C(=O)Oc2ccccc2)CC1,4%,-2%,5%,23%,3%
SMILES,TDP1 inh,TDP1 cell noCPT,RORg inh,VP16 counter,TDP1 cell CPT
CCC(C)C(=O)Nc1ccc(S(=O)(=O)Nc2nccs2)cc1 (centres undefined),nt,-6%,18%,0%,-2%
CCCCCCCCN1C(=O)[C@H](CC(=O)NCCCOC)C[C@@]2(C(=O)OC)CCCCC=C12,nt,16µM*,nt,nt,?
N#Cc1ccc(C23CC4(C2)[C@H](CN(P(=O)(c2ccccc2)c2ccccc2)[C@@H]4c2ccccc2)C3c2ccc(Cl)nc2)cc1 (some centres undefined),12%,?,36%,-6%,23µM*
COc1ccc(/C=C/C(=O)NCc2cn(C)nc2C)cc1COc1ccc(Br)cc1,6%,-30%,13%,-8%,-8%
CC(=O)N1CC(C)Sc2ccc(S(=O)(=O)NCCc3ccccc3)cc21 (centres undefined),1%,10µM*,23%,-27%,13µM*
O=C(Nc1ccc(N2CCN(C(=O)c3cccs3)CC2)cc1)c1ccc([N+](=O)[O-])o1,9%,nt,13µM*,?,nt
CCN(CC)S(=O)(=O)c1ccc(C(=O)Nc2nc3c(Cl)cc(Cl)cc3s2)cc1,3%,16µM*,nt,nt,?
COc1ccc(C(C)(C)C)cc1NC(=O)c1[nH]c(C)c(C(C)=O)c1C,9%,16µM*,2%,-13%,-1%
CCn1c(SCC(=O)N/N=C/c2ccc(OC)c(OC)c2)nc2ccccc21,0%,?,21%,0%[0.365 µM],?
CCOc1ccc(CCN2C(=O)C(=O)N([C@@H](Cc3ccc(O)cc3)CN3CCC[C@H]3CN3C(=O)C(=O)NC[C@@H]3Cc3ccc(O)cc3)C[C@@H]2Cc2ccc(O)cc2)cc1,nt,-6%,nt,nt,4%
O=C(Cc1ccc(Cl)cc1)Oc1cccc2cccnc12,3%,0.82µM*,1.4µM*,4µM*,0.29µM*
O=C1NC(c2ccccc2Cl)Nc2ccccc21 (centres undefined),5%,18µM*,6%,0%,?
O=C(CSc1ccc2c(c1)OCCO2)N1CCN(c2ccccc2O)CC1,-1%[0.505 µM],23µM*,nt,nt,23µM*
Cc1c(NC(=O)CSc2ccccc2F)c(=O)n(-c2ccccc2)n1C,5%,2%,-3%,-17%,6%
c1coc(-c2nc3c([nH]2)CCc2nonc2-3)c1,6%,-2%,6%,19%,2%
CN(C)Cc1cc(OCc2ccccc2)cc(CN(C)C)c1O,nt,5%,nt,nt,5%
Cc1cc(NC(=O)c2ccc(NC(=O)C(C)C)cc2)no1,7%,-14%,20%,5%,?
CC(C)CSc1ncnc2c1oc1nc3c(cc12)COC(C)(C)C3,-2%,-3%,29%,4%,1%
O=S(=O)(Nc1ccc(-c2ccc(N3CCCC3)nn2)cc1)c1ccc(OC(F)(F)F)cc1,7%,?,nt,nt,15µM*
CCCCN(C(=O)NC(=O)Nc1ccccc1C)S(C)(=O)=O,5%,-13%,-8%,-2%,-2%
CCN1CCN(c2ccc(NC(=O)c3cc(OC)c(OC)c(OC)c3)cc2)CC1,nt,3%,20%,8%,11%
Cn1c(N)c(C(=O)COC(=O)/C=C/c2ccc(F)cc2)c(=O)n(C)c1=O,-8%[56.1 µM],?,nt,nt,?
